Data from the supplement of paper PMC7380943.
Counter-ions that a name gives are not always drawn.

Tests used:
[1] = tested on: CLZ3 (HCA2 human fibroblast dual HR-NHEJ reporter); test: NHEJ repair efficiency (GFP+ cells) relative to control (log10 fold); higher = more non-homologous end joining; conditions: 5 µM; doxycycline 0.5 ug/mL
[2] = tested on: CLZ3 (HCA2 human fibroblast dual HR-NHEJ reporter); test: HR repair efficiency (tdTomato+ cells) relative to control (log10 fold); higher = more homologous recombination; conditions: 5 µM; doxycycline 0.5 ug/mL
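For HR repair efficiency (tdTomato+ cells) relative to control in this document: compound given one day before doxycycline, which switches on I-SceI endonuclease expression to create double-strand breaks within the integrated reporter.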
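For NHEJ repair efficiency (GFP+ cells) relative to control in this document: compound given one day ahead of doxycycline, which switches on I-SceI endonuclease to cut the chromosomally integrated reporter and create DSBs.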

Structure (SMILES)	NHEJ repair efficiency (log10) [1]	HR repair efficiency (log10) [2]
N#CCc1ccc2c(c1)OCO2 [Homopiperonylonitrile]	0.103	0.127
CCN1C[C@]2(COC)[C@H](O)C[C@H](OC)[C@]34C1[C@H]([C@H](OC)[C@H]23)[C@@]1(OC(C)=O)C[C@H](OC)[C@@]2(O)C[C@@H]4[C@@H]1[C@H]2OC(=O)c1ccccc1 [Indaconitine]	0.0186	0.112
C[C@H]1CCC2N(C1)C[C@H]1C3CC4[C@@H](CC(=O)C5C[C@@H](O)CC[C@@]54C)C3CCC1[C@]2(C)O (stereo not given in full) [Peiminine]	-0.0507	0.0963
C[C@@H]1CC[C@H]2[C@@H](C)C(=O)O[C@@H]3O[C@@]4(C)CC[C@@H]1[C@]32OO4 [Artemisinin]	0.1	0.328
COC(=O)C1=CCCN(C)C1 [Arecoline Hydrobromide]	0.0326	0.0648
O=C(O)[C@@H]1[C@H](C(=O)O)[C@H]2CC[C@@H]1O2 [Endothall Disodium Salt]	0.13	0.143
C=CCSSCC=C [Garlicin]	-0.0895	-0.0428
CCN1C[C@]2(OC(=O)c3ccccc3NC(C)=O)CC[C@H](OC)[C@@]34[C@@H]2C[C@@H]([C@@H]13)[C@@]1(O)C[C@H](OC)[C@H]2C[C@@H]4[C@]1(O)[C@H]2OC [Lappaconitine]	0.147	0.0273
C[C@H]1C(=O)O[C@@H]2CCN3CC=C(COC(=O)[C@](C)(O)[C@]1(C)O)[C@H]23 [Monocrotaline]	-0.0165	0.0383
CN(C)CCc1ccc(O)cc1 [Hordenine]	-0.0244	0.111
